Test results reported in PubChem BioAssay (EPA / NIEHS).
Inconclusive results are not listed. The source made the active and inactive calls. How the source made its calls, unless noted: active means hit-call score of the fitted dose curve at least 0.9, where 1 is the maximum; inactive means score below 0.9.

Experiments:
[1] = molecular target: Hepatocyte nuclear factor 4-alpha (Homo sapiens) (UniProt P41235); experiment: ATG_HNF4a_TRANS: Attagene TRANS-FACTORIAL HepG2 Assay for human Hepatocyte Nuclear Factor 4 alpha (HNF4a) (AID 2282982; active means hit-call score of the fitted dose curve at least 0.9, where 1 is the maximum); conditions: HepG2 HNF4a transactivation reporter, mRNA readout
Method in brief: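 Activity of an exogenous HNF4a–Gal4 fusion scored as induced GAL4-UAS reporter transcripts after 24 h chemical exposure of transfected human HepG2 cells. Read-out via RT-PCR with 6-FAM labelling and capillary electrophoresis; rise over DMSO baseline.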

[2] = ATG_M_06_TRANS: Attagene TRANS-FACTORIAL HepG2 Assay for M06 Transcription Factor (Internal Marker) (AID 2282983; active means hit-call score of the fitted dose curve at least 0.9, where 1 is the maximum); conditions: HepG2 Attagene TRANS M06 internal marker reporter
Method in brief: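 Human liver HepG2 cells bearing transiently transfected chimeric NR-GAL4 reporter units were treated with chemicals for 24 h. Total RNA was reverse-transcribed, reporter sequences amplified and labelled, then quantified by capillary electrophoresis. Activity was fitted upward relative to DMSO.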

[3] = molecular target: Transcriptional activator Myb (Homo sapiens) (UniProt P10242); experiment: ATG_Myb_CIS: Attagene CIS-FACTORIAL HepG2 Assay for human Myeloblastosis (Myb) Proto-Oncogene Transcription Factor (AID 2282986); conditions: HepG2 Attagene CIS-FACTORIAL Myb reporter transcription; actives raise or lower the signal
Method in brief: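 After 24 h of compound dosing, total RNA from transfected HepG2 cells is reverse-transcribed and the reporter sequences amplified, labeled and separated by capillary electrophoresis. Values come from bidirectional fitting against DMSO.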

[4] = molecular target: Nuclear respiratory factor 1 (Homo sapiens) (UniProt Q16656); experiment: ATG_NRF1_CIS: Attagene CIS-FACTORIAL HepG2 Assay for human Nuclear Respiratory Factor 1 (NRF1) Orphan Gene (AID 2282987); conditions: HepG2 NRF1 cis-element reporter, Attagene multiplex; actives raise or lower the signal
Method in brief: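 Measured: fluorescent reporter-specific RT-PCR products from transfected HepG2 cells, separated by capillary electrophoresis. Exposure lasted 24 h. Analysis used bidirectional curve fitting with DMSO as negative control.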

[5] = ATG_NFI_CIS: Attagene CIS-FACTORIAL HepG2 Assay for human Nuclear Factor I (NFI) (AID 2282989); conditions: HepG2 cis-regulatory reporter, NFI response element transcription; actives raise or lower the signal
Method in brief: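 HepG2, transient MRTU, 24 h exposure; RNA→cDNA→PCR→FAM label→HpaI→CE fluorescence. Bidirectional fit, DMSO = baseline.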

[6] = ATG_NF_kB_CIS: Attagene CIS-FACTORIAL HepG2 Assay for human Nuclear Factor Kappa B (NF-kB) (AID 2282991); conditions: HepG2 Attagene cis-factorial NF-kB reporter mRNA; actives raise or lower the signal
Method in brief: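 Fluorescence of labelled RT-PCR products separated by capillary electrophoresis gives reporter mRNA levels from transfected HepG2 cells exposed 24 h; values are fitted in both directions relative to DMSO.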

[7] = ATG_NRF2_ARE_CIS: Attagene CIS-FACTORIAL HepG2 Assay for human Nuclear Factor Erythroid 2 Related Factor 2 (NFR2) response to Antioxidant Response Elements (ARE) (AID 2282992); conditions: HepG2 Attagene ARE/NRF2 reporter, transcription factor activity; actives raise or lower the signal
Method in brief: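 Endogenous transcription factor activity read out as reporter transcript levels (RT-PCR plus capillary electrophoresis, fluorescence) in transiently transfected HepG2 cells. Measured at 24 h after dosing; gain or loss of signal fitted versus DMSO.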

[8] = ATG_Oct_MLP_CIS: Attagene CIS-FACTORIAL HepG2 Assay for human Octamer-Binding Transcription Factor (Oct) (AID 2282993); conditions: HepG2 Attagene cis-factorial Oct reporter, mRNA; actives raise or lower the signal
Method in brief: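 Multiplexed cis-reporter assay in human liver HepG2 cells, 24 h incubation. Reporter RNA amplified and labelled, then resolved by capillary electrophoresis; DMSO serves as negative control and baseline.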

[9] = molecular target: Cellular tumor antigen p53 (Homo sapiens) (UniProt P04637); experiment: ATG_p53_CIS: Attagene CIS-FACTORIAL HepG2 Assay for human p53 Transcription Factor (AID 2282994); conditions: HepG2 p53 cis-element reporter, Attagene mRNA; actives raise or lower the signal
Method in brief: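 Endogenous p53 activity read in transiently transfected HepG2 from a cis-element-driven reporter transcript after 24 h exposure. RNA reverse-transcribed, PCR-amplified, fluorescently labelled and sized by capillary electrophoresis; gain or loss fitted against DMSO baseline.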

[10] = BSK_3C_TissueFactor: BioMAP Diversity Plus: 3C Assay for Tissue Factor Biomarker Activity (AID 2282997); conditions: BioMAP 3C HUVEC, tissue factor biomarker readout; actives raise or lower the signal
Method in brief: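 Cells used were primary human umbilical vein endothelial cells. They were dosed with chemical, and after 24 h Tissue Factor was quantified by ELISA. Curves were fitted bidirectionally with DMSO as baseline.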

[11] = BSK_3C_uPAR: BioMAP Diversity Plus: 3C Assay for Urokinase-type plasminogen activator receptor (uPAR) Biomarker Activity (AID 2282998); conditions: BioMAP 3C HUVEC, uPAR biomarker ELISA; actives raise or lower the signal
Method in brief: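 Dose primary human umbilical vein endothelial cells, incubate 24 h, measure cell-surface uPAR by ELISA, then fit the signal in both directions against the DMSO negative control.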

[12] = BSK_3C_VCAM1: BioMAP Diversity Plus: 3C Assay for Vascular cell adhesion molecule 1 (VCAM1) Biomarker Activity (AID 2282999); conditions: BioMAP 3C HUVEC, VCAM1 ELISA, cytokine-stimulated; actives raise or lower the signal
Method in brief: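 Activity fitted in both directions relative to DMSO, with ELISA measurement of the surface marker on primary HUVEC (3C) at 24 h post-treatment; parallel SRB staining (0.1% SRB, TCA-fixed, 560 nm) flagged overt cytotoxicity.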

[13] = BSK_4H_Eotaxin3: BioMAP Diversity Plus: 4H Assay for Eotaxin 3 Biomarker Activity (AID 2283000); conditions: primary human endothelial cells (HUVEC); actives raise or lower the signal
Method in brief: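 Endothelial primary cells (human umbilical vein) exposed to compound for 24 h. ELISA detection of Eotaxin-3.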

[14] = molecular target: human Peroxisome Proliferator-activated Receptor alpha (PPARa), PPARA (gene 5465) (UniProt Q07869); experiment: ATG_PPARa_TRANS: Attagene TRANS-FACTORIAL HepG2 Assay for human Peroxisome Proliferator-activated Receptor alpha (PPARa) (AID 2283001; active means hit-call score of the fitted dose curve at least 0.9, where 1 is the maximum;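 on AC50: potency for gain of reporter signal over DMSO so agonist or activator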)
Method in brief: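 Reporter transcripts quantified by RT-PCR plus capillary electrophoresis after 24 h treatment, fitted upward relative to DMSO. Cells: human HepG2 transiently carrying multiple GAL4-UAS reporter units driven by NR-Gal4 chimeras.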

[15] = molecular target: human Peroxisome Proliferator-activated Receptor delta (PPARd), PPARD (gene 5467) (UniProt Q03181); experiment: ATG_PPARd_TRANS: Attagene TRANS-FACTORIAL HepG2 Assay for human Peroxisome Proliferator-activated Receptor delta (PPARd) (AID 2283002; active means hit-call score of the fitted dose curve at least 0.9, where 1 is the maximum)
Method in brief: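 Read-out is induced reporter mRNA, quantified by RT-PCR with fluorescent labelling and capillary electrophoresis after 24 h dosing. Cells are HepG2 transiently carrying multiple GAL4-UAS reporter units driven by exogenous NR-GAL4 chimeras; DMSO serves as baseline.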

[16] = read-out: Intercellular Adhesion Molecule 1 (ICAM1), ICAM1 (gene 3383); experiment: BSK_3C_ICAM1: BioMAP Diversity Plus: 3C Assay for Intercellular Adhesion Molecule 1 (ICAM1) Biomarker Activity (AID 2283003); conditions: primary human endothelial cells (HUVEC); actives raise or lower the signal
Method in brief: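 ELISA readout of ICAM1 in human umbilical vein endothelial cells in the 3C system, taken 24 h post-dose. Gain or loss of signal versus DMSO was fitted in both directions, with SRB total-protein staining run in parallel.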

[17] = molecular target: Nuclear receptor subfamily 4 group A member 2 (Homo sapiens) (UniProt P43354); experiment: ATG_NURR1_TRANS: Attagene TRANS-FACTORIAL HepG2 Assay for human Nuclear Receptor Related Protein 1 (NURR1) (AID 2282985; active means hit-call score of the fitted dose curve at least 0.9, where 1 is the maximum); conditions: HepG2 Attagene TRANS reporter, mRNA readout
Method in brief: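 Reporter transcript induction, measured by RT-PCR with fluorescent labelling, HpaI digestion and capillary electrophoresis, after 24 hr dosing of human HepG2 cells transiently expressing an exogenous NR-Gal4 fusion with GAL4-UAS-driven reporters; DMSO as baseline.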

[18] = molecular target: Myc proto-oncogene protein (Homo sapiens) (UniProt P01106); experiment: ATG_Myc_CIS: Attagene CIS-FACTORIAL HepG2 Assay for human Myelocytomatosis (Myc) Proto-Oncogene Transcription Factor (AID 2282990); conditions: HepG2, Attagene cis-reporter transcription factor activity; actives raise or lower the signal
Method in brief: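 After 24 h chemical treatment of HepG2 cells carrying multiplexed cis-regulated reporter constructs, reporter transcripts quantified by RT-PCR and capillary electrophoresis of fluorescent fragments. Gain or loss fitted against DMSO baseline.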

[19] = molecular target: human Retinoic Acid Receptor beta (RARb), RARB (gene 5915) (UniProt P10826); experiment: ATG_RARb_TRANS: Attagene TRANS-FACTORIAL HepG2 Assay for human Retinoic Acid Receptor beta (AID 2283004; active means hit-call score of the fitted dose curve at least 0.9, where 1 is the maximum)
Method in brief: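 HepG2, transient MRTU transfection, NR–Gal4 chimera, 24 h treatment; RT-PCR plus CE fluorescence detection of reporter mRNA; gain of signal vs DMSO.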

[20] = ATG_M_32_TRANS: Attagene TRANS-FACTORIAL HepG2 Assay for M32 Transcription Factor (Internal Marker) (AID 2282984; active means hit-call score of the fitted dose curve at least 0.9, where 1 is the maximum;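 further: transcript level of a background control reporter unit measured by RT-PCR and capillary electrophoresis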); conditions: HepG2 Attagene TRANS M32 internal marker reporter
Method in brief: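 Internal background reporter in transfected HepG2: after 24 h chemical exposure, RNA reverse-transcribed, reporter cDNA amplified, fluorescently labelled and HpaI-cut, then sized by capillary electrophoresis. Gain of signal fitted against DMSO control.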

Measured: AC50

Chain of Transcriptional activator Myb (Homo sapiens) (P10242 whole entry, looked up): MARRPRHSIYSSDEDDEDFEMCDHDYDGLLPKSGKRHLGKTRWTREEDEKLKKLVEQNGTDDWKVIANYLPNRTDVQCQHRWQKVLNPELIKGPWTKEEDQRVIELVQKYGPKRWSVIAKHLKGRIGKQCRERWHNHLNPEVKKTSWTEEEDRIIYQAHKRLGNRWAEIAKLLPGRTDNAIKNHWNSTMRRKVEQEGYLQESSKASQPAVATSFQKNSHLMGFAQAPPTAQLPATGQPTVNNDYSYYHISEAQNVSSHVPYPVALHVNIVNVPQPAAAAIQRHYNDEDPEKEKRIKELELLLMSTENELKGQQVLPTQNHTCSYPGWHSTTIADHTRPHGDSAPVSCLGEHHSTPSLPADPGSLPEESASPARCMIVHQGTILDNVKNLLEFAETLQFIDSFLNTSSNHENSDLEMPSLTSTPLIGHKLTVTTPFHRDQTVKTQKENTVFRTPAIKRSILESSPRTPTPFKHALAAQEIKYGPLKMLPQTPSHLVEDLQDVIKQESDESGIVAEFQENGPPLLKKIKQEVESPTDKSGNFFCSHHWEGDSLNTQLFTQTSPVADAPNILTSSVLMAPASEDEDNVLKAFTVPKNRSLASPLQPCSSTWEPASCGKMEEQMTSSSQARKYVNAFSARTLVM
Chain of Nuclear respiratory factor 1 (Homo sapiens) (Q16656 whole entry, looked up): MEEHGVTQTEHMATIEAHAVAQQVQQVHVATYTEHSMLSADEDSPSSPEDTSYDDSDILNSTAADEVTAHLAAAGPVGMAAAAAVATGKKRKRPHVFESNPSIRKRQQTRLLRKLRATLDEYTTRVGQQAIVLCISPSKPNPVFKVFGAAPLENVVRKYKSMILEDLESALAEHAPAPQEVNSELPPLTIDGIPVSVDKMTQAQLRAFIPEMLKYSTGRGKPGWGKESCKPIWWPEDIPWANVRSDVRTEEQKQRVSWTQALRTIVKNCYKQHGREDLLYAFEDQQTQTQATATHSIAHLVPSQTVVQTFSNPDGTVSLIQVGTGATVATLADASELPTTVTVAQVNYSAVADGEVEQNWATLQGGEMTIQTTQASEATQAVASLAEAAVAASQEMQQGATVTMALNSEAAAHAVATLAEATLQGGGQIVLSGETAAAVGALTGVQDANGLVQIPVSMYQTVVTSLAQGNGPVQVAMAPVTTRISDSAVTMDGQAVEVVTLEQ
Chain of human Peroxisome Proliferator-activated Receptor alpha (PPARa), PPARA (gene 5465) (Q07869 whole entry, looked up, the tested form may be a part): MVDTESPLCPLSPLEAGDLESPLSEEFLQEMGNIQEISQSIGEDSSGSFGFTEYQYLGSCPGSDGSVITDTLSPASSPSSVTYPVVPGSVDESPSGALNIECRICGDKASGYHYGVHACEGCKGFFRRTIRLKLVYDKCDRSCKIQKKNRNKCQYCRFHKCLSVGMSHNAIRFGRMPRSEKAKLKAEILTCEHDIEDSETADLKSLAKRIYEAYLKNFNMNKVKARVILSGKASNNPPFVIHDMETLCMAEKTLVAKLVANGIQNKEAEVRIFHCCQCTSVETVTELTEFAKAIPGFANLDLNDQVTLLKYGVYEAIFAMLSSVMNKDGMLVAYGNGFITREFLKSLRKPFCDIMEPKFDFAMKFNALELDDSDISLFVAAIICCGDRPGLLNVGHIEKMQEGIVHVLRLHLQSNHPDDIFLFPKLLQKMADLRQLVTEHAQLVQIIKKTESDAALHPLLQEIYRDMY
Chain of Cellular tumor antigen p53 (Homo sapiens) (P04637 whole entry, looked up): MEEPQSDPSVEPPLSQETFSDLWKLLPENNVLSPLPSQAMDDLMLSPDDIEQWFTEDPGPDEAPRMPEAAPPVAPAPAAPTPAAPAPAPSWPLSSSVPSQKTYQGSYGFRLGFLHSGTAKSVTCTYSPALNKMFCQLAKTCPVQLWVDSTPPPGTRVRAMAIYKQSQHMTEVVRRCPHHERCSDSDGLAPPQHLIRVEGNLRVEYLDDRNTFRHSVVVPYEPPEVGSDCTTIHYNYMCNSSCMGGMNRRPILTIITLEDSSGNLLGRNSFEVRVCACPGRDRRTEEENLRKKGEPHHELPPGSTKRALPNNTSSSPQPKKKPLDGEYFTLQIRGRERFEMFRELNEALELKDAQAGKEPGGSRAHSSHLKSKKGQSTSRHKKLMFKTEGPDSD
Chain of Myc proto-oncogene protein (Homo sapiens) (P01106 whole entry, looked up, the tested form may be a part): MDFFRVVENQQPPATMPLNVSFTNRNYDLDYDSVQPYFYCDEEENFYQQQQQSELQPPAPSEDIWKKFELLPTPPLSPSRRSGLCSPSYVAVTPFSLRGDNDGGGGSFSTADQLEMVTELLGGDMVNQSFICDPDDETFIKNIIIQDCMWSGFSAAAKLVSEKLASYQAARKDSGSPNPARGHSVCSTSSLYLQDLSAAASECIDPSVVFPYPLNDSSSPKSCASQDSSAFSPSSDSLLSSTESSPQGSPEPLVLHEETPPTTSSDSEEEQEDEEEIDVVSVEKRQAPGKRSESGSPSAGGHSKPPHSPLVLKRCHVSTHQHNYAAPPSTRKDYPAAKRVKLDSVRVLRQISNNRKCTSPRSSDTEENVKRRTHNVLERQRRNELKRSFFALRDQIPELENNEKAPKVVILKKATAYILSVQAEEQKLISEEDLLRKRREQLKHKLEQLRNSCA
Chain of Nuclear receptor subfamily 4 group A member 2 (Homo sapiens) (P43354 whole entry, looked up, the tested form may be a part): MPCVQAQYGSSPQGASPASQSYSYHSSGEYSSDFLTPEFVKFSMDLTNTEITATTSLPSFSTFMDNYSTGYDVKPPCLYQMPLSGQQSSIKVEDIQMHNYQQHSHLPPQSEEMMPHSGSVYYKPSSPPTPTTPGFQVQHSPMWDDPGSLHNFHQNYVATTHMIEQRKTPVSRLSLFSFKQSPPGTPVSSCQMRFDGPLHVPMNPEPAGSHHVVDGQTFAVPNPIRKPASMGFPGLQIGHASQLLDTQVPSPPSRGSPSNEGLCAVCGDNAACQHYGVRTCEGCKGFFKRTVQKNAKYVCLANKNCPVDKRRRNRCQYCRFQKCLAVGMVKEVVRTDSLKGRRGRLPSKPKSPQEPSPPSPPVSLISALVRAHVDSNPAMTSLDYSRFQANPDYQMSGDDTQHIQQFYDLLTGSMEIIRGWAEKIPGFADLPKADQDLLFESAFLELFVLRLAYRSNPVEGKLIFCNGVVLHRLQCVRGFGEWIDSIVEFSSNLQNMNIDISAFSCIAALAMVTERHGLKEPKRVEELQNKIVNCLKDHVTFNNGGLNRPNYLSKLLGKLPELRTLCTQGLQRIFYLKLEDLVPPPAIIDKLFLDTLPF
Chain of human Peroxisome Proliferator-activated Receptor delta (PPARd), PPARD (gene 5467) (Q03181 whole entry, looked up, the tested form may be a part): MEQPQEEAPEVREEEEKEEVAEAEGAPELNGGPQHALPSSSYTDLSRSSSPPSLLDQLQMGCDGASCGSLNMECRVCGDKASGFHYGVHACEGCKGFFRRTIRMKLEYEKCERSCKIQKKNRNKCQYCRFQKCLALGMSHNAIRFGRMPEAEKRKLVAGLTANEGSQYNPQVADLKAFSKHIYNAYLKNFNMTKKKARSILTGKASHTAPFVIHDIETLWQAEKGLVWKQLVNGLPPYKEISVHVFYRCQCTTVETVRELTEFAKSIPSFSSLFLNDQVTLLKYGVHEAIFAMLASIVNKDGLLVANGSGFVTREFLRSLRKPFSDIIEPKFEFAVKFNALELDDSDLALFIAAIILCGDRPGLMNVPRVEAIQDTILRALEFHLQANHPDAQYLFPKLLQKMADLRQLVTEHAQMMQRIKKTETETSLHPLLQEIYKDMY
Chain of Hepatocyte nuclear factor 4-alpha (Homo sapiens) (P41235 whole entry, looked up, the tested form may be a part): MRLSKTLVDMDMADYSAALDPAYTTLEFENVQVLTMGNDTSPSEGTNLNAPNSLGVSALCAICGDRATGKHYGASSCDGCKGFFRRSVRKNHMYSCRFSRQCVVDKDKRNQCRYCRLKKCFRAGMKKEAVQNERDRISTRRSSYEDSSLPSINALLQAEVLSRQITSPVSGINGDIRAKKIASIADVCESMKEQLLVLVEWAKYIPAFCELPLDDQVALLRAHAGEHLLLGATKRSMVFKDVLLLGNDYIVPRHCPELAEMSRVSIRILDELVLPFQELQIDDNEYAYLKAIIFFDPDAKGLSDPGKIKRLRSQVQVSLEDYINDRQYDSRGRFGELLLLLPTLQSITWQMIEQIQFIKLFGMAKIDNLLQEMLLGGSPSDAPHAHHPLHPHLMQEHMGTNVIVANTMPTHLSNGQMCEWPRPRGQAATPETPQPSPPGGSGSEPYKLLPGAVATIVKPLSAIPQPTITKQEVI
Chain of human Retinoic Acid Receptor beta (RARb), RARB (gene 5915) (P10826 whole entry, looked up, the tested form may be a part): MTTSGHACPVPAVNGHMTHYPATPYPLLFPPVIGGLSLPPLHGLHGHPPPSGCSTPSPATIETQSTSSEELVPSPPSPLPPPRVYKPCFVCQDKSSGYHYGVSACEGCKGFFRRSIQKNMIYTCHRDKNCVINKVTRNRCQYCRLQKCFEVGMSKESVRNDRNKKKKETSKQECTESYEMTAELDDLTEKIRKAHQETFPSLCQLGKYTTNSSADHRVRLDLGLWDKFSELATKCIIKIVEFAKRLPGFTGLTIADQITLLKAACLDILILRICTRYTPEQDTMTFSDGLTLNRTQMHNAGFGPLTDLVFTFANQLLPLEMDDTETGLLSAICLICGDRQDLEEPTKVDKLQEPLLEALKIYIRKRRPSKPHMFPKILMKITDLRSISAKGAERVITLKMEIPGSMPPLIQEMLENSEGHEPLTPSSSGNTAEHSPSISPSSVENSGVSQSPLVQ

Oc1ccc(Cc2ccc(O)cc2)cc1
active: [7] 100 µM
not listed: [17] | [18] | [19] | [20]
inactive: all other assays above

CC(C)(C)c1cc([N+](=O)[O-])cc(C(C)(C)C)c1O
active: [17] 12.4 µM | [7] 2.48 µM | [8] 19.8 µM | [10] 3.94 µM | [11] 0.467 µM | [12] 9.12 µM | [13] 0.016 µM
not listed: [2] | [6] | [20]
inactive: all other assays above

CCC[CH2][Sn]([Cl])([Cl])[CH2]CCC
inactive: [1] | [2] | [3] | [18] | [9]
active: [4] 0.778 µM | [5] 0.458 µM | [6] 1.99 µM | [7] 0.315 µM | [8] 0.949 µM

C=CC(=O)OCC(COC(=O)C=C)(COC(=O)C=C)COC(=O)C=C
active: [1] 44.6 µM | [3] 24.5 µM | [6] 1.96 µM | [8] 8.16 µM | [9] 8.93 µM | [14] 100 µM
inactive: [2] | [4] | [5] | [18] | [7] | [15]

C1CN2CCN1CC2
inactive: [1] | [20] | [17] | [3] | [5] | [18] | [6] | [7] | [8]

CCCCC(CC)C(=O)Cl (centres undefined)
inactive: [1] | [2] | [3] | [4] | [5] | [18] | [6] | [7] | [8] | [9] | [14]

O=C1c2ccccc2C(=O)C1C(=O)C(c1ccccc1)c1ccc(Cl)cc1 (centres undefined)
inactive: [1] | [5] | [9] | [14] | [15]
active: [17] 4.69 µM | [3] 173 µM | [18] 27.1 µM | [6] 26.3 µM | [7] 3.96 µM | [8] 6.7 µM

CCCSP(=S)(OCC)Oc1ccc(Cl)cc1Cl (centres undefined)
active: [7] 13.3 µM
inactive: [2] | [20] | [17] | [3] | [4] | [5] | [6] | [8] | [14]

CCOP(=S)(OCC)SCS(=O)(=O)C(C)(C)C
not listed: [1] | [12] | [14] | [15]
inactive: all other assays above

NNCCO
inactive: [1] | [3] | [4] | [5] | [18] | [7] | [8]
